± gives the standard deviation.
Columns and labels:
Conditions in all cases: modulator concentration 10 µM
[1] = tested on: RAW-Dual (murine macrophage reporter line); test: NF-kB reporter (SEAP) activity fold change vs agonist alone; higher = enhanced NF-kB activity
How it was run: (§1)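 In 384-well plates holding 50 000 RAW-Dual murine macrophage reporter cells per well, compound at 10 μM final was pre-incubated for 1 hour at 37 °C, after which a PRR agonist was added overnight. Supernatant SEAP read with QUANTI-Blue at 620 nm absorbance reported NF-κB, and Lucia luciferase read with QUANTI-Luc luminescence reported IRF. Fold change values come from dividing each reporter signal by the mean of agonist-only control wells on the same plate, averaged over replicate plates with propagated errors.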

[2] = tested on: RAW-Dual (murine macrophage reporter line); test: IRF reporter (Lucia luciferase) activity fold change vs agonist alone; higher = enhanced IRF activity
How it was run: as §1

[3] = tested on: RAW-Dual (murine macrophage reporter line); test: viability score (confluency relative to resting cells, overnight) (fraction); higher = more viable, active = viable (0.7 or more)
How it was run: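 Two confluency masks, generated with IncuCyte software over all imaged wells, were applied to IncuCyte images of RAW-Dual macrophages. The cells, in 384-well plates, had been exposed overnight to 10 μM final compound. The viability score is confluency as a fraction of resting cells, and a compound met the cutoff only with both masks above 70% of resting cells.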

[4] = agonist: CpG ODN 1826 0.5 ug/mL

SMILES | NF-kB reporter [1, 4] | NF-kB reporter ([1]; agonist: LPS 0.1 ug/mL) | NF-kB reporter ([1]; agonist: MPLA […]) | IRF reporter ([2]; agonist: 3'3'-cGAMP 10 ug/mL) | IRF reporter ([2]; agonist: LPS 0.1 ug/mL) | IRF reporter ([2]; agonist: MPLA […]) | viability score [3]
CCOc1cc(C=C2SC(=S)N(CCS(=O)(=O)O)C2=O)ccc1O | 0.952 ± 0.087 | 1.04 ± 0.077 | 0.951 ± 0.15 | 0.925 ± 0.027 | 1.28 ± 0.14 | 0.997 ± 0.2 | 1.02 (active)
CCOc1ccc2c(c1)C(c1ccccc1C(F)(F)F)CC(=O)N2 (centres undefined) | 1.02 ± 0.17 | 1.05 ± 0.091 | 1.03 ± 0.1 | 1.09 ± 0.046 | 1.43 ± 0.33 | 1.57 ± 0.23 | 0.995 (active)
COc1ccc(CNC23CC4CC(CC(C4)C2)C3)cc1OC | 0.937 ± 0.072 | 0.899 ± 0.13 | 0.891 ± 0.092 | 0.959 ± 0.03 | 1.1 ± 0.23 | 1.1 ± 0.17 | 1.01 (active)
CC(=O)c1ccc2c3c([nH]c2c1)CCCC3 | 0.792 ± 0.072 | 0.823 ± 0.072 | 1.01 ± 0.092 | 0.936 ± 0.05 | 1.34 ± 0.077 | 1.53 ± 0.15 | 1.01 (active)
COC(=O)C1=C(C)NC(=O)NC1c1ccc(Cl)c(Cl)c1 (centres undefined) | 0.979 ± 0.11 | 1.03 ± 0.067 | 0.951 ± 0.04 | 0.992 ± 0.16 | 1.05 ± 0.1 | 0.964 ± 0.24 | 1 (active)
Cc1cc(OCC(=O)Nc2ccc(Cl)c(C(F)(F)F)c2)ccc1Cl | 0.934 ± 0.079 | 0.942 ± 0.056 | 1.24 ± 0.11 | 1.02 ± 0.051 | 1.7 ± 0.1 | 1.83 ± 0.19 | 0.971 (active)
COc1ccc(S(=O)(=O)NCc2cccnc2-c2cnn(C)c2)cc1Cl | 1.1 ± 0.055 | 1.15 ± 0.12 | 1.04 ± 0.06 | 1.17 ± 0.058 | 1.11 ± 0.072 | 1.04 ± 0.19 | 0.999 (active)
O=C(COc1ccc2ccccc2c1)Nc1cnoc1 | 1.12 ± 0.35 | 1.14 ± 0.081 | 1.12 ± 0.088 | 0.92 ± 0.053 | 1.05 ± 0.17 | 0.942 ± 0.1 | 1 (active)
Cl.O[C@@H](CNC[C@H](O)[C@H]1CCc2cc(F)ccc2O1)[C@@H]1CCc2cc(F)ccc2O1 | 0.947 ± 0.09 | 0.759 ± 0.049 | 0.982 ± 0.028 | 0.68 ± 0.087 | 0.642 ± 0.021 | 1.13 ± 0.21 | 0.13 (inactive)
COc1ccccc1N1C(=O)C(=Cc2ccc3c(c2)OCO3)SC1=S | 0.99 ± 0.16 | 1.05 ± 0.17 | 0.945 ± 0.14 | 0.951 ± 0.046 | 1.2 ± 0.24 | 1.22 ± 0.36 | 0.999 (active)
O=C(c1ccc(F)c(F)c1Nc1ccc(I)cc1F)N1CC(O)([C@@H]2CCCCN2)C1 | 0.155 ± 0.0087 | 0.0529 ± 0.0032 | 0.123 ± 0.012 | 0.871 ± 0.029 | 4.08 ± 0.27 | 1.81 ± 0.16 | 0.0873 (inactive)
O=C(NC1CCCCCC1)c1ccc([N+](=O)[O-])cc1Cl | 1.1 ± 0.084 | 0.94 ± 0.07 | 0.919 ± 0.1 | 0.804 ± 0.035 | 1.08 ± 0.14 | 1.08 ± 0.13 | 0.983 (active)
COc1ccc(Oc2coc3cc(OC(=O)c4ccc(Cl)c([N+](=O)[O-])c4)ccc3c2=O)cc1 | 0.82 ± 0.063 | 0.981 ± 0.052 | 1.08 ± 0.094 | 0.892 ± 0.048 | 1.29 ± 0.08 | 1.43 ± 0.14 | 1.02 (active)
Cc1nc2ccc(CN(C)c3ccc(C(=O)N[C@@H](CCC(=O)O)C(=O)O)s3)cc2c(=O)[nH]1 | 1.28 ± 0.1 | 1.03 ± 0.052 | 1.18 ± 0.1 | 0.863 ± 0.042 | 1.09 ± 0.063 | 1.07 ± 0.12 | 1 (active)
O=C(O)C=Cc1ccc2c(c1)OCCO2 | 1 ± 0.077 | 0.902 ± 0.075 | 1.14 ± 0.12 | 1.07 ± 0.059 | 1.35 ± 0.2 | 1.47 ± 0.33 | 1.02 (active)
Cc1ccc(S(=O)(=O)N2CCN(C(C)C)CC2)cc1 | 1.13 ± 0.11 | 0.94 ± 0.14 | 1.01 ± 0.043 | 0.96 ± 0.17 | 0.898 ± 0.037 | 0.994 ± 0.1 | 0.996 (active)
C=CCn1c(-c2ccc(OC)cc2)cnc1SCC(=O)N1CCc2ccccc21 | 0.967 ± 0.12 | 1.06 ± 0.09 | 1.09 ± 0.18 | 0.927 ± 0.1 | 1.03 ± 0.062 | 0.962 ± 0.11 | 1 (active)
CC(C)NCC(O)COc1ccccc1C(C)(C)C.Cl (centres undefined) | 0.857 ± 0.063 | 1.02 ± 0.098 | 1.15 ± 0.03 | 0.796 ± 0.029 | 1.02 ± 0.084 | 0.952 ± 0.17 | 0.922 (active)
COc1ccc(N(CC(=O)Nc2ccccc2C(F)(F)F)S(C)(=O)=O)cc1 | 0.711 ± 0.14 | 0.672 ± 0.27 | 0.795 ± 0.17 | 0.723 ± 0.074 | 1.03 ± 0.14 | 0.962 ± 0.13 | 0.992 (active)
N=C(N)NCCN1CCCCCCC1.O=S(=O)(O)O | 1.25 ± 0.3 | 1.11 ± 0.088 | 1.24 ± 0.26 | 0.929 ± 0.032 | 1.27 ± 0.14 | 1.24 ± 0.12 | 0.993 (active)
CCC(=O)N1CCCC1c1nc2ccccc2n1CCOc1ccc(Cl)cc1 (centres undefined) | 0.717 ± 0.18 | 1.15 ± 0.063 | 1.2 ± 0.095 | 0.967 ± 0.097 | 0.992 ± 0.21 | 1.1 ± 0.1 | 0.996 (active)
O=C(COC(=O)c1ccc2ccccc2n1)c1ccc(Br)cc1 | 0.988 ± 0.16 | 1.05 ± 0.11 | 1.06 ± 0.14 | 0.972 ± 0.033 | 1.29 ± 0.25 | 1.42 ± 0.26 | 1 (active)
Cc1ccc(N2C(=O)C(=Cc3cccc([N+](=O)[O-])c3)SC2=S)cc1 | 0.957 ± 0.088 | 0.944 ± 0.08 | 0.949 ± 0.11 | 0.623 ± 0.035 | 1.26 ± 0.19 | 1.38 ± 0.29 | 0.996 (active)
Cc1ccc(C=NN=C(c2ccccc2)c2ccccc2)o1 | 0.796 ± 0.061 | 0.988 ± 0.076 | 1.05 ± 0.15 | 0.61 ± 0.028 | 0.975 ± 0.098 | 1.07 ± 0.2 | 1.02 (active)
O=C(O)CCCCC1SCC2NC(=O)NC21 (centres undefined) | 0.935 ± 0.067 | 1.13 ± 0.078 | 0.96 ± 0.078 | 0.953 ± 0.072 | 1.18 ± 0.075 | 1.12 ± 0.25 | 0.997 (active)
Cc1ccc(O)c(N=Nc2ccc(S(=O)(=O)O)cc2)c1 | 1.17 ± 0.11 | 1.15 ± 0.085 | 1.07 ± 0.043 | 1.01 ± 0.12 | 1.08 ± 0.16 | 1.07 ± 0.15 | 1.01 (active)
COc1ccc(CNc2oc(-c3ccc(COc4ccccc4C)o3)nc2C#N)cc1 | 1.48 ± 0.11 | 1.31 ± 0.074 | 2.3 ± 0.054 | 1.3 ± 0.073 | 0.887 ± 0.1 | 1.34 ± 0.32 | 0.934 (active)

Reference: the supplement of paper PMC10646978
